# Experimental data: PubChem BioAssay (NCI)
# This is part of a sample that, as a whole, favours compounds with a hit. Of some 79,000 tested, about 15% had one in any assay. Values without a mark were called inactive. The source made the active and inactive calls. Cut-off read from the data, not from the text of the source: active = growth inhibition above about 70%; inactive = the rest.
# Assay: NCI Yeast Anticancer Drug Screen. Data for the cln2 rad14 strain (AID 165);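 note: 0% = growth equal to vehicle treated cultures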
# Conditions: S. cerevisiae cln2 rad14 strain, at 50.0 µM, hits give high values
# In short: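 Growth of compound-exposed yeast (cln2 rad14 genotype) measured and expressed as inhibition relative to vehicle.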
row,SMILES,growth inhibition
1,OCCSCc1cc(Cl)cc(Cl)c1O,44.4%
2,CC(=O)Nc1ccccc1C(O)(c1ccccc1)c1ccccc1,9.45%
3,Cc1cc(N=Nc2ccccc2C)c(N)cc1N,98.3% (active)
4,O=C(Nc1ccc(Cl)cc1)Nc1nnc(/C=C/c2ccc(Cl)c(Cl)c2)o1,-14.2%
5,CCCCCCCCCCCC(=O)OCCOC(=O)CCCCCCCCCCC,-4%
6,CCN(C(C)=O)c1ccc2c(c1)Cc1ccccc1-2,94.8% (active)
7,O=[N+]([O-])c1cccn2nc(C3OC(CO)C(O)C3O)nc12 (stereo not drawn),34.4%
8,Oc1cc(CNCc2ccccc2)c(O)c(CNCc2ccccc2)c1,38.2%
9,N#CSC#Cc1ccc(C#CSC#N)cc1,87.5% (active)
10,O=C(O)/C=C/C(=O)NNc1nc2ccccc2s1,23.1%
11,COc1ccc2c(c1)[n+]([O-])c(-c1ccc(C)cc1)c(N)[n+]2[O-],98.8% (active)
12,C=CCc1cc([N+](=O)[O-])ccc1O,88.7% (active)
13,CC(C)C1=CC23CCC4C(C)(C(=O)O)CCCC4(C)C2CC1c1c(O)ccc(O)c13 (stereo not drawn),99.2% (active)
14,NC(=O)C(CCc1cccc2ccccc12)c1ccccc1 (stereo not drawn),62.5%
15,CC(CO)CCC(=O)C(C)C1C(=O)CC2CC3CC(O)CCC3(C)CC21C (stereo not drawn),95.1% (active)
16,Oc1c(Cl)cc(Cl)cc1/C=C1\C=Nc2ccccc21,13.6%
17,CCCC(C(=O)OCCN1CCCC1(C)C)C1CCCC1 (stereo not drawn),70.7% (active)
18,OCCN1CCN(CCCN2c3cc(Cl)ccc3Sc3ccsc32)CC1,94.4% (active)
19,O=C(O)/C=C/c1ccc2c(c1)CCCC2,85.3% (active)
20,CC(NNC(=S)N1CCCC1)c1ccc2ccccc2n1 (stereo not drawn),97% (active)

row,SMILES,growth inhibition
1,c1cc(CCSSCCc2ccncc2)ccn1,72.8% (active)
2,CCOC(=O)C(N=Nc1ccc(Br)c(C)c1)C(C)=O (stereo not drawn),76.8% (active)
3,N#CC(C(=O)CCCC(=O)Nc1cccc([N+](=O)[O-])c1)c1cccc2ccccc12 (stereo not drawn),22.6%
4,Cc1ccc(S(=O)(=O)NNC(=O)c2sc(-c3nc(C)c(C(=O)NNS(=O)(=O)c4ccc(C)cc4)s3)nc2C)cc1,-43.5%
5,Nc1nc(Cl)cc(Nc2ccc(Cl)c(Cl)c2)n1,51.7%
6,CN(C)C=Nc1c2ccccc2nc2ccccc12,55.7%
7,Cc1cc(N=[N+]=[N-])c2cc(C3CCCCC3)ccc2n1,90.3% (active)
8,CCN(CC)C(=O)CCCCC(=O)OC(C)C,86.2% (active)
9,CC12CCC(C(Br)(Br)C1=O)C2(C)C (stereo not drawn),30.5%
10,CCCCCCCCN(CCCCCCCC)C(=O)C(C)O (stereo not drawn),81.7% (active)
11,O=C1C=CC(=O)C1=Cc1ccc(Cl)c(Cl)c1,99.2% (active)
12,COc1ccc([N+](=O)[O-])cc1NC(=O)Nc1ccc(C(=O)OCC(C)C)cc1,57%
13,CCOC(=O)n1c2ccccc2c(=O)n1CCO,43.2%
14,CC(=O)OC12CCC3C4CC=C5CC(O)CCC5(C)C4C(=O)C3C1(C)N1CC(C)CC(O)C1C2C (stereo not drawn),56.9%
15,Cc1cccnc1NC(=S)Nc1ccccc1Cl,85.8% (active)
16,CS(=O)(=O)OCCN(CCOS(C)(=O)=O)c1ccc(C=Nc2ccc(-c3cnc(-c4ccc(Cl)cc4)s3)cc2)c(Cl)c1,90.5% (active)
17,CC1(Cc2ccccc2)CCCC(C=O)C1=O.[Cu+2] (stereo not drawn),-21.9%
18,C[N+]1(c2ccccc2)C=C(c2ccccc2)SC1=S (stereo not drawn),23.4%
19,CC12CCC3c4cc(O)ccc4CCC3C1CCC2O (stereo not drawn),24.8%

# Assay: NCI Yeast Anticancer Drug Screen. Data for the bub3 strain (AID 167)
# Conditions: S. cerevisiae bub3 mutant strain, at 5.0 µM (retest, dose inferred, filed as 0.5), hits give high values
# In short: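 Readout: yeast growth inhibition, expressed relative to vehicle-only wells. The test organism is a mutant strain from a panel with lesions in DNA repair or checkpoint genes.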
row,SMILES,growth inhibition
1,OCCSCc1cc(Cl)cc(Cl)c1O,-6%
2,CC(=O)Nc1ccccc1C(O)(c1ccccc1)c1ccccc1,-2%
3,Cc1cc(N=Nc2ccccc2C)c(N)cc1N,-14%
4,O=C(Nc1ccc(Cl)cc1)Nc1nnc(/C=C/c2ccc(Cl)c(Cl)c2)o1,-44%
5,CCCCCCCCCCCC(=O)OCCOC(=O)CCCCCCCCCCC,2%
6,CCN(C(C)=O)c1ccc2c(c1)Cc1ccccc1-2,11%
7,O=[N+]([O-])c1cccn2nc(C3OC(CO)C(O)C3O)nc12 (stereo not drawn),0%
8,Oc1cc(CNCc2ccccc2)c(O)c(CNCc2ccccc2)c1,-1%
9,N#CSC#Cc1ccc(C#CSC#N)cc1,99% (active)
10,O=C(O)/C=C/C(=O)NNc1nc2ccccc2s1,-31%
11,COc1ccc2c(c1)[n+]([O-])c(-c1ccc(C)cc1)c(N)[n+]2[O-],75% (active)
12,C=CCc1cc([N+](=O)[O-])ccc1O,3%
13,CC(C)C1=CC23CCC4C(C)(C(=O)O)CCCC4(C)C2CC1c1c(O)ccc(O)c13 (stereo not drawn),31%
14,NC(=O)C(CCc1cccc2ccccc12)c1ccccc1 (stereo not drawn),-2%
15,CC(CO)CCC(=O)C(C)C1C(=O)CC2CC3CC(O)CCC3(C)CC21C (stereo not drawn),2%
16,Oc1c(Cl)cc(Cl)cc1/C=C1\C=Nc2ccccc21,3%
17,CCCC(C(=O)OCCN1CCCC1(C)C)C1CCCC1 (stereo not drawn),45%
18,OCCN1CCN(CCCN2c3cc(Cl)ccc3Sc3ccsc32)CC1,-2%
19,O=C(O)/C=C/c1ccc2c(c1)CCCC2,-11%
20,CC(NNC(=S)N1CCCC1)c1ccc2ccccc2n1 (stereo not drawn),7%

row,SMILES,growth inhibition
1,c1cc(CCSSCCc2ccncc2)ccn1,1%
2,CCOC(=O)C(N=Nc1ccc(Br)c(C)c1)C(C)=O (stereo not drawn),-6%
3,N#CC(C(=O)CCCC(=O)Nc1cccc([N+](=O)[O-])c1)c1cccc2ccccc12 (stereo not drawn),4%
4,Cc1ccc(S(=O)(=O)NNC(=O)c2sc(-c3nc(C)c(C(=O)NNS(=O)(=O)c4ccc(C)cc4)s3)nc2C)cc1,8%
5,Nc1nc(Cl)cc(Nc2ccc(Cl)c(Cl)c2)n1,3%
6,CN(C)C=Nc1c2ccccc2nc2ccccc12,5%
7,Cc1cc(N=[N+]=[N-])c2cc(C3CCCCC3)ccc2n1,0%
8,CCN(CC)C(=O)CCCCC(=O)OC(C)C,-3%
9,CC12CCC(C(Br)(Br)C1=O)C2(C)C (stereo not drawn),18%
10,CCCCCCCCN(CCCCCCCC)C(=O)C(C)O (stereo not drawn),6%
11,O=C1C=CC(=O)C1=Cc1ccc(Cl)c(Cl)c1,100% (active)
12,COc1ccc([N+](=O)[O-])cc1NC(=O)Nc1ccc(C(=O)OCC(C)C)cc1,-5%
13,CCOC(=O)n1c2ccccc2c(=O)n1CCO,-28%
14,CC(=O)OC12CCC3C4CC=C5CC(O)CCC5(C)C4C(=O)C3C1(C)N1CC(C)CC(O)C1C2C (stereo not drawn),16%
15,Cc1cccnc1NC(=S)Nc1ccccc1Cl,18%
16,CS(=O)(=O)OCCN(CCOS(C)(=O)=O)c1ccc(C=Nc2ccc(-c3cnc(-c4ccc(Cl)cc4)s3)cc2)c(Cl)c1,3%
17,CC1(Cc2ccccc2)CCCC(C=O)C1=O.[Cu+2] (stereo not drawn),-3%
18,C[N+]1(c2ccccc2)C=C(c2ccccc2)SC1=S (stereo not drawn),13%
19,CC12CCC3c4cc(O)ccc4CCC3C1CCC2O (stereo not drawn),-1%
